# According to the supplement of paper PMC6555819:
# How the values were obtained:
# Test in all cases: PBM binding z-score (relative to random genomic background probes); higher = stronger binding; sequences stand for … in GC…GCGATTGACAGCGTAGAATGAAGG
# [1] = system: FXR:RXRa (NR concentration 270 nM, RXRa partner concentration 90 nM)
# Method in brief: (§1)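 Binding z-scores take random background probes as their reference. They come from custom Agilent 4×180K protein-binding microarrays incubated 1 h with ligand-free nuclear receptor dimers, with antibodies against each partner (one per run) detecting binding. Scanned fluorescence was regression-normalized.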
# [2] = system: LXRa:RXRa (NR concentration 270 nM, RXRa partner concentration 90 nM)
# Method in brief: as §1
# [3] = system: LXRa homodimer (NR concentration 270 nM)
# Method in brief: as §1
# [4] = system: LXRb:RXRa (NR concentration 270 nM, RXRa partner concentration 90 nM)
# Method in brief: as §1
# [5] = system: LXRb homodimer (NR concentration 270 nM)
# Method in brief: as §1
# [6] = system: PPARa:RXRa (NR concentration 270 nM, RXRa partner concentration 90 nM)
# Method in brief: as §1
# [7] = system: PPARg:RXRa (NR concentration 180 nM, RXRa partner concentration 90 nM)
# Method in brief: as §1
# [8] = system: PPARg:RXRa 270nM:90nM, anti-RXR (NR concentration 270 nM, RXRa partner concentration 90 nM)
# Method in brief: as §1
# [9] = system: PPARg:RXRa 30nM:10nM, anti-RXR (NR concentration 30 nM, RXRa partner concentration 10 nM)
# Method in brief: as §1
# [10] = system: PPARg:RXRa 90nM:30nM, anti-RXR (NR concentration 90 nM, RXRa partner concentration 30 nM)
# Method in brief: as §1
# [11] = system: PPARg:RXRa DBDmut IVT, anti-RXR (DBD mutation: RXRa K156A/R161A, NR concentration 270 nM, RXRa partner concentration 90 nM)
# Method in brief: as §1
# [12] = system: PPARg:RXRa IVT, anti-PPARg (NR concentration 270 nM, RXRa partner concentration 90 nM)
# Method in brief: as §1
# [13] = system: PPARg DBDmut:RXRa IVT, anti-PPARg (DBD mutation: PPARg1 K132A/R137A, NR concentration 270 nM, RXRa partner concentration 90 nM)
# Method in brief: as §1
# [14] = system: PPARg DBDmut IVT, anti-PPARg (DBD mutation: PPARg1 K132A/R137A, NR concentration 270 nM)
# Method in brief: as §1
# [15] = system: PPARg homodimer (NR concentration 180 nM)
# Method in brief: as §1
# [16] = system: PXR:RXRa (NR concentration 270 nM, RXRa partner concentration 90 nM)
# Method in brief: as §1
# [17] = system: PXR homodimer (NR concentration 270 nM)
# Method in brief: as §1
# [18] = system: RARa:RXR (NR concentration 270 nM, RXRa partner concentration 90 nM)
# Method in brief: as §1
# [19] = system: RARa homodimer (NR concentration 270 nM)
# Method in brief: as §1
# [20] = system: RARb:RXRa (NR concentration 270 nM, RXRa partner concentration 90 nM)
# Method in brief: as §1
Sequence,PBM binding z-score [1],PBM binding z-score [2],PBM binding z-score [3],PBM binding z-score [4],PBM binding z-score [5],PBM binding z-score [6],PBM binding z-score [7],PBM binding z-score [8],PBM binding z-score [9],PBM binding z-score [10],PBM binding z-score [11],PBM binding z-score [12],PBM binding z-score [13],PBM binding z-score [14],PBM binding z-score [15],PBM binding z-score [16],PBM binding z-score [17],PBM binding z-score [18],PBM binding z-score [19],PBM binding z-score [20]
ACCAGTTGGTCAGCTGAGGTCACACACAATTCGG,4.09,3.33,2.22,3.21,0.296,3.54,1.58,2.14,0.389,1.17,1.19,2.26,0.45,-0.406,2.59,5.42,2.07,4.41,0.742,3.71
TCTTCTAGATCAAGCAGGTTAAGAAAGCCTGAGT,0.122,0.597,-0.208,0.619,-0.0275,0.769,-0.479,1.7,3.16,2.53,1.76,0.683,0.767,0.698,0.504,0.69,0.108,0.523,-0.00815,0.276
GCTGCTAGGTCAGGTTCGTCAGCTAACGGGTACG,1.58,0.945,-0.287,0.33,-0.46,1.6,0.685,1.21,-0.222,0.283,3.23,2.23,-0.735,-0.897,0.459,0.538,-0.243,0.887,-0.894,3.17
AATACAGGGTCATCGTAGGCCCGAGTACGCACAG,6.78,5.81,2.32,3.99,0.935,5.82,6.57,6.13,2.54,5.01,2.64,3.72,0.916,-0.158,1.25,3.92,0.581,4.7,0.922,4.23
TCATATAGGTAAACAGGAGAAAGTCCGTAAGTTA,0.871,0.628,-0.02,0.291,-0.116,0.987,1.23,2.26,3.93,3.07,4.08,2.77,0.715,0.615,0.67,0.188,0.377,0.0372,0.767,0.292
ACTAGCAGGCCAAGGGTCACTGAAGATTAGTCCG,3.07,2.89,0.0691,2.66,-0.585,4.73,8.44,7.62,6.5,8.43,1.21,4.08,0.528,0.377,5.87,3.39,-0.283,4.86,0.818,3.76
TTACCAAGGTGAAAGGTCCTTGATGCACGCCTTG,1.03,1.02,-0.388,1.06,-1.03,3.88,5.66,6.39,4.88,6.09,2.49,4.34,-0.24,0.133,0.166,1.1,-0.666,2.31,-0.838,1.93
ATCGAAAGGTCGTGAGGTGAGTATACAGAAAGGC,5.57,4.25,0.175,3.13,0.435,4.95,4.06,4.39,1.92,3.28,-0.0528,2.47,1.08,1.25,2.77,3.39,0.278,4.21,0.287,4.02
ATCCAAAGGTCGTGAGGTGAGTATACAGAAAGGC,5.79,4.82,0.975,3.77,0.687,5.37,5.62,5.62,2.33,4.08,0.752,2.92,1.39,0.827,1.97,3.64,0.629,4.91,1.46,4.4
GATACAGGGACAAGGCCAGAGTACGCGTATTGAT,-0.342,-0.63,-0.318,-0.797,-0.748,-0.534,0.946,0.318,0.00447,-0.175,0.111,0.0816,-0.754,-0.819,0.187,-0.396,0.236,-0.445,-0.566,0.943
CCTGATAGGTCAATGGTCAGCTAAAGCAGCTCGC,5.01,3.98,0.776,2.92,0.415,4.48,4.56,4.96,2.53,4.35,3.36,3.31,-0.515,-0.301,2.74,2.07,0.0154,2.95,0.334,4.06
TCTTGTAGATCAAGCAGGTCAAGAAAGCCTGAGT,0.916,1.2,0.357,1.67,-0.193,2.29,0.0976,1.6,2.11,2.16,1.73,1.75,0.414,-0.0194,0.82,1.7,0.497,1.91,0.192,1.79
CGTTACGGGTCAAGGTTATAGCACGGGTGGTACG,5.94,3.83,0.0546,3.09,-0.0956,5.35,4.95,4.72,1.51,3.37,2.15,3.69,0.343,-0.183,1.78,3.44,0.111,3.92,0.367,4.29
TCATATAGGTAATACAGGTGACAGTCGGCATCTA,1.08,1.27,0.299,0.966,0.0585,1.77,1.81,2.52,3.86,3.05,4.18,3.85,1.35,1.53,1.04,0.765,0.723,1,1.35,0.683
AGAATGAGGTTATTAAGATCATGGAATTGCGGTC,1.63,1.62,0.0389,1.29,-0.00587,2.75,1.91,2.37,0.464,1.49,3.59,3.1,0.789,1.06,0.459,1.53,1.15,1.53,0.293,1.36
AATACAGGGTCATCGTAGGCCAGAATACGCACAG,7.14,6.31,2.07,4.74,1.07,5.64,6.6,5.68,2.64,4.45,2.86,4.2,1.53,0.878,1.87,4.6,0.787,4.56,1.11,4.31
ACTAGCAGGCCACGGGTCACTCAAGATTAGTCCG,0.933,1.15,-0.0855,1.3,-0.734,2.7,3.18,3.72,1.75,3.53,1.77,3.02,0.251,-0.351,0.555,1.52,-0.598,2.05,-0.386,2.17
CCGAGTAAGTTATGGGGCATTCAGGCAACGGTGA,-0.323,-0.322,-0.465,-0.146,-0.649,-0.0291,0.19,0.385,-0.496,0.0497,0.876,0.12,0.0533,-0.856,0.399,-0.507,-0.558,-0.445,-0.0178,-0.111
TCTGCTAGGTCAACGATCGTCAGCTAATCTGCTA,2.97,2.19,-0.465,1.24,-0.245,3.11,2.49,3.26,1.96,2.76,4.39,4.24,-0.071,-0.625,0.478,0.836,-0.972,1.79,-1.13,3.96
